# Several values for one entry are separate records, joined by “and”; a condition that tells them apart may be missing. Equal values may be shown once. Results filed as inconclusive are left out. Entries that show only a call come without a potency. Activity calls are given as the source filed them. The call rests on the fitted dose curve; in most records, active means well fitted cell-killing curve with a large enough effect; inconclusive means small, poorly fitted or top-dose-only effect; inactive means flat fitted curve, though single readings scatter.
# Assay: Cell Viability - LYMP2-002 (AID 977);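 further: compound exposure lasted 24 h at 37 °C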
# Conditions: LYMP2-002 lymphoblastoid cell viability, qHTS; series mostly up to 92.2 µM
# Summary of the method: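 Human lymphoblastoid cells (2500/well) in complete medium were preincubated 5 hr at 37 C, then exposed to compounds for 24 hr at 37 C. Intracellular ATP was read by CellTiter-Glo luminescence; AC50 came from Hill-equation concentration-response fits.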
# Potency means the concentration at half of the fitted maximal effect.
row,Compound,Potency
1,CCCN(CCC)C(=O)SCC,inactive
2,COc1ccc2nc(N)sc2c1,inactive
3,ClCCCl,inactive
4,CCC(O)OC(O)CC (configuration not stated),inactive
5,C=Cc1ccccc1Cl,inactive
6,c1ccc2c(c1)c1cccc3ccc4cccc2c4c31,inactive
7,Cc1cccc([N+](=O)[O-])c1C,inactive
8,CCCCCCCCO,inactive
9,CC(C)=CCCC(C)CCO (configuration not stated),inactive
10,O=[N+]([O-])c1cccc(Cl)c1Cl,inactive
11,CCO[Si](CCCN)(OCC)OCC,inactive
12,Clc1cc(Cl)c(Cl)cc1Cl,inactive
13,CCO,inactive
14,C=CC(=O)OCCOCCOCCOCCOC(=O)C=C,15.8 µM (active) and 25.1 µM (active)
15,Clc1cc(Cl)c(Cl)c(Cl)c1Cl,inactive
16,CCCCC(CC)CN (configuration not stated),inactive
17,O=NO,inactive
18,c1ccc2c(c1)[nH]c1ccccc12,inactive
19,OCCNCCO,inactive
20,Nc1ccc(Cl)cc1Cl,inactive
21,CCC(C)c1ccccc1O (configuration not stated),inactive
22,CC1=CC(C)(C)Nc2ccccc21,inactive
23,CN(C)C=O,inactive
24,Cc1ccc(N)c([N+](=O)[O-])c1,inactive
25,CCCCOCCO,inactive
26,CC(=O)OC/C=C(\C)CCC=C(C)C,inactive

# Assay: Cell Viability - LYMP2-006 (AID 978); further: nearly all actives have a fitted effect of over 60% in size
# Conditions: LYMP2-006 lymphoblastoid cell viability, qHTS; series mostly up to 92.2 µM
# Summary of the method: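 Human lymphoblastoid cells (LYMP2-006), 2500/well in complete medium, were treated with compound for 24 hr at 37 C. Cellular ATP was read by CellTiter-Glo luminescence after 30 min, and AC50 values came from Hill-equation fits of concentration-response data.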
row,Compound,Potency
1,CCCN(CCC)C(=O)SCC,inactive
2,COc1ccc2nc(N)sc2c1,inactive
3,ClCCCl,inactive
4,CCC(O)OC(O)CC (configuration not stated),inactive
5,C=Cc1ccccc1Cl,inactive
6,c1ccc2c(c1)c1cccc3ccc4cccc2c4c31,inactive
7,Cc1cccc([N+](=O)[O-])c1C,inactive
8,CCCCCCCCO,inactive
9,CC(C)=CCCC(C)CCO (configuration not stated),inactive
10,O=[N+]([O-])c1cccc(Cl)c1Cl,inactive
11,CCO[Si](CCCN)(OCC)OCC,inactive
12,Clc1cc(Cl)c(Cl)cc1Cl,inactive
13,CCO,inactive
14,C=CC(=O)OCCOCCOCCOCCOC(=O)C=C,25.1 µM (active)
15,Clc1cc(Cl)c(Cl)c(Cl)c1Cl,inactive
16,CCCCC(CC)CN (configuration not stated),inactive
17,O=NO,inactive
18,c1ccc2c(c1)[nH]c1ccccc12,inactive
19,OCCNCCO,inactive
20,Nc1ccc(Cl)cc1Cl,inactive
21,CCC(C)c1ccccc1O (configuration not stated),inactive
22,CC1=CC(C)(C)Nc2ccccc21,inactive
23,CN(C)C=O,inactive
24,Cc1ccc(N)c([N+](=O)[O-])c1,inactive
25,CCCCOCCO,inactive
26,CC(=O)OC/C=C(\C)CCC=C(C)C,inactive
